PubChem BioAssay (NCI)
The panel holds about 83,000 compounds, 20% with a hit somewhere; the sample as a whole holds those more often.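 Note: values are percent growth. 100 is the growth of untreated cells, values between 100 and 0 indicate rising inhibition; between -100 and 0 indicates cell death.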 Values without a mark were called inactive. The source made the active and inactive calls. How the source made its calls: active means growth percent below 10; inactive means the rest.

Assays:
Experiment in all cases: NCI-60 one-dose screen, 48 h (100 = growth as untreated, 0 = no growth, -100 = all killed)
Settings in all cases: 10 µM unless noted
NCI-H23 lung = tested on: NCI-H23 lung
NCI-H226 lung = tested on: NCI-H226 lung
NCI-H322M lung = tested on: NCI-H322M lung
HOP-62 NSCLC = tested on: HOP-62 NSCLC
NCI-H460 lung = tested on: NCI-H460 lung
HOP-92 NSCLC = tested on: HOP-92 NSCLC
NCI-H522 lung = tested on: NCI-H522 lung
A549/ATCC NSCLC = tested on: A549/ATCC NSCLC
786-0 renal = tested on: 786-0 renal
COLO 205 colon = tested on: COLO 205 colon

| Compound | growth (NCI-H23 lung) [%] | growth (NCI-H226 lung) | growth (NCI-H322M lung) | growth (HOP-62 NSCLC) | growth (NCI-H460 lung) | growth (HOP-92 NSCLC) | growth (NCI-H522 lung) | growth (A549/ATCC NSCLC) | growth (786-0 renal) | growth (COLO 205 colon) |
| --- | --- | --- | --- | --- | --- | --- | --- | --- | --- | --- |
| CCN1C(=O)N(CC)C2C1NN=c1s/c(=C\c3ccc[nH]3)c(=O)n12 (stereo not given) | 42.9 | 68% | 36.5% | 25.9% | 4.38% (active) | 54.2% | -15.6% (active) | 7.44% (active) | 31% | 4.65% (active) |
| O=C(O)/C=C/C(=O)Nc1cccc(Cn2nnc3cc(Cl)c(Cl)cc32)c1 | 97.3 | 89.8% | 101% | 98.4% | 105% | 97.5% | 96.2% | 102% | 99.7% | 112% |
| CN(C)CCCC1(c2ccc(F)cc2)OCc2cc(-c3ccc4cc[nH]c4c3)ccc21 (stereo not given) | 86.6 | 95.2% | 65% | 74.9% | -10.5% (active) | 45.9% | 61.5% | 49.1% | 78.1% | 9.88% (active) |
| CCOC(=O)c1nn(CC(O)c2ccccc2)c(NC(=O)Nc2cccc(F)c2)c1C (stereo not given) | 108 | 84.8% | 98.9% | 104% | 96.3% | 99.8% | 84.7% | 87.9% | 99.7% | 106% |
| N[C@H]1CCC[C@@H]1NCCCCN1C(=O)c2cccc3cc([N+](=O)[O-])cc(c23)C1=O | 47.7 | 34.4% | 53.4% | 38.4% | 13.7% | 30.1% | 38.4% | 27.6% | 31% | 26% |
| C=CCC(CCCC)(C(=O)OCC)C(=O)OCC | 98.8 | 106% | 109% | 111% | 117% | 96.2% | 94% | 103% | 94.9% | 111% |
| c1nc2ccc(-c3cc4ccc5[nH]ncc5c4c4c3CCCC4)cc2[nH]1 | 78.8 | 57.1% | 41% | 74.3% | 63.1% | 66% | 37.5% | 65.1% | 43.6% | 52.2% |
| CCN1CCN(C(=O)[C@]23CC[C@@H](C)[C@H](C)[C@@H]2C2=CC[C@@H]4[C@@]5(C)C/C(=C/c6cccnc6)C(=O)C(C)(C)[C@@H]5CC[C@@]4(C)[C@]2(C)CC3)CC1 | 34.2 | 47.8% | 65.7% | 44.5% | 7.51% (active) | 56.9% | 17.7% | 32% | 42.4% | 11.5% |
| Cc1[nH]c(C2CC(c3ccc(C(F)(F)F)c(F)c3)=NN2c2ccccc2)c(C)c1C(=O)NCC(F)(F)F (stereo not given) | 89 | 77.2% | 88% | 91.4% | 94.2% | 113% | 89.5% | 84.8% | 90.7% | 93.7% |
| C=C1C(=O)O[C@H]2[C@H]1CC/C(CNC(=O)c1c[nH]c3ccc(F)cc13)=C\CC[C@@]1(C)O[C@@H]21 | 14.2 | 25.9% | 82.9% | 70.6% | 85.7% | -42.3% (active) | -73.9% (active) | 46.6% | -59.5% (active) | -78.6% (active) |
| CN1CCN(CCCOc2cccc3nc(Nc4ccc(F)c(F)c4)ccc23)CC1 | 36 | 56.2% | -13.6% (active) | 5.44% (active) | -26% (active) | 0.0965% (active) | -58.6% (active) | 3.54% (active) | -12.3% (active) | -82.1% (active) |
| O=C(N/N=C/c1cc(Cl)ccc1O)c1ccccc1Nc1ccnc(C(F)(F)F)c1 | 37.9 | -1.12% (active) | 19.9% | 30.4% | 4.73% (active) | 14% | 50.9% | 54.4% | 27.2% | 14.1% |
| CO[C@H]1CC(=O)n2c3ccccc3c3c4c(c5c6ccccc6n1c5c32)C(=O)NC4=O | 63.3 | 52.1% | 63.5% | 54.4% | 29.1% | 86.1% | 58.9% | 57% | 97.4% | 42% |
| CC1=CC(c2ccco2)=C2C(N)=NNC2N1 (stereo not given) | 97.6 | 95.7% | 92.6% | 88.8% | 100% | 77.8% | 95.2% | 101% | 97.6% | 116% |
| CC(=O)O[C@H]1C[C@@H]2C(C)(C)C(=O)CC[C@@]2(C)c2ccc(C(C)C)cc21 | 102 | 101% | 109% | 109% | 107% | 96.5% | 98.3% | 107% | 93.9% | 115% |
| CNC(=O)c1cc(Oc2ccc3c(c2)sc2nc(-c4ccc(OC)cc4)cn23)ccn1 | 41.2 | 61.6% | 56.7% | 19.4% | 6.83% (active) | 35% | 38.1% | 15.9% | 29.3% | 0.159% (active) |
| COc1cc2c(c(OC)c1OC)C(=O)CC(c1cccc(NC(=O)c3ccc(C#N)cc3)c1)O2 (stereo not given) | 70.6 | 68.3% | 91.4% | 73.6% | 85.6% | 67.6% | 46.6% | 77.4% | 91.9% | 90.6% |
| COc1cc(C2C(C(=O)OCc3ccccc3)=C(C)NC(C)=C2C(=O)OCc2ccccc2)cc(OC)c1OC | 29.3 | 32.2% | 58% | 51% | 25.6% | -4.65% (active) | 25% | 23.4% | 25.2% | -47.7% (active) |
| O=C(O)[C@@H](Cc1ccc2ccccc2c1)NC(=O)n1c2ccccc2c2ccccc21 | 34.8 | 85.9% | 49% | 31.3% | 9.11% (active) | 39.5% | -7.97% (active) | 44.3% | 27.7% | -35.2% (active) |
| CCn1cc(CNc2ccc(C(=O)Nc3cc4cc(OC)c(OC)cc4c(C)n3)cc2)cn1 | 43.3 | 48.7% | 103% | 39.6% | 86.7% | 59.5% | 9.72% (active) | 48.1% | 70.4% | 42.1% |
| O=C(Nc1ncccc1OCc1ccccc1)NC1CCCCCC1 | 89.8 | 73.8% | 88.2% | 102% | 93.5% | 68.4% | 72.6% | 97.8% | 89.6% | 103% |
| CCOC(=O)CC1CSC(Nc2ccccc2)=N1 (stereo not given) | 98 | 105% | 96.5% | 100% | 109% | 120% | 94.9% | 95.3% | 98.7% | 125% |
| Nc1nc(N)c2c(n1)NC(c1cccc(Nc3ccnc4cc(C(F)(F)F)ccc34)c1)CC(c1ccccc1)=N2 (stereo not given) | 67.1 | 87.8% | 91.8% | 54.9% | 22.6% | 45% | 28.8% | 41.4% | 67.5% | 30.2% |
| C=C(C)[C@@H]1CC[C@]2(C(=O)N3CCN(C)CC3)CC[C@]3(C)[C@H](CC[C@@H]4[C@@]5(C)CC[C@H](OC(=O)c6ccccc6C(=O)O)C(C)(C)[C@@H]5CC[C@]43C)[C@@H]12 | 99.9 | 99.4% | 101% | 98% | 103% | 102% | 84.2% | 104% | 101% | 111% |
| CCOC(=O)C1=C(C)C(Cl)=N/C1=C\c1[nH]c(Cl)c(C)c1C(=O)OCC | 98.2 | 65.1% | 100% | 96.5% | 108% | 87.8% | 77.5% | 78% | 97.7% | 107% |
| CCc1ccc(CCC(=O)Nc2ncc(Cc3cc(Cl)ccc3Cl)s2)o1 | 48.4 | 42.8% | 36.7% | 29.9% | 10.3% | 51.6% | 3.35% (active) | 22.5% | 30.5% | 8.61% (active) |
